Data on eleven compounds can be found in PubChem BioAssay (NCATS).

Each structure is given as a SMILES string. Results filed as inconclusive are left out. Values without a mark were called inactive. The call rests on the fitted dose curve; in most records, active means well fitted cell-killing curve with a large enough effect; inconclusive means small, poorly fitted or top-dose-only effect, or effect the other way; inactive means no such curve, though single readings can be large or run the other way.

This assay can be described thus: Quantitative High-Throughput drug screen in 47 multiple myeloma cell lines against the NCATS MIPE library collection: OCIMY1_PLB cell viability assay (AID 1918979). Further: nearly all actives have a fitted effect of over 35% in size. To be noted: OCI-MY1 myeloma viability, CellTiter-Glo ATP, 48 h; series mostly up to 45.8 µM; viability: at the top concentration. An excerpt:
PI: Beverly A. Mock Ph.D.
Laboratory of Cancer Biology and Genetics,
Center for Cancer Research, National Cancer Institute,
National Institute of Health, Bethesda, Maryland
Drug resistance and disease progression are common in multiple myeloma (MM) patients, underscoring the need for new therapeutic combinations. […] We hypothesized that effective combinations would reduce MYC expression and enhance p16 activity. […] These preclinical data identify potentially useful drug combinations for evaluation in drug-resistant MM and reveal potential mechanisms of combined drug sensitivity.
Described herein is the primary MIPE qHTS used to cherrypick compounds. Validated compounds were then further tested for potential synergistic activiy.
[1] Peat TJ, Gaikwad SM, Dubois W, Gyabaah-Kessie N, Zhang S, Gorjifard S, Phyo Z, Andres M, Hughitt VK, Simpson RM, Miller MA, Girvin AT, Taylor A, Williams D, D'Antonio N, Zhang Y, Rajagopalan A, Flietner E, Wilson K, Zhang X, Shinn P, Klumpp-Thomas C, McKnight C, Itkin Z, Chen L, Kazandijian D, Zhang J, Michalowski AM, Simmons JK, Keats J, Thomas CJ, Mock BA. Drug combinations identified by high-throughput screening promote cell cycle transition and upregulate Smad pathways in myeloma. Cancer Lett. 2023 Aug 1;568:216284. doi: 10.1016/j.canlet.2023.216284. Epub 2023 Jun 24. PMID: 37356470; PMCID: PMC10408729.
SEQUENCE No. (e.g., 1, 2, 3, etc.); […] (e.g., Cells, Incubation, Reagent, etc.); VALUE and DESCRIPTION.
1; Cells; 5 uL; white, solid bottom 1536-well Greiner assay plate.
2; Compounds; 23 nL; Kalypsis pin tool (Wako USA) equipped with a 1536-well pin head to transfer to the assay plates.
3; Incubation; 48 hours; 37C incubation.
4; Reagent;5uL; CellTiter Glo (Promega).
5; Detector; 425V; Luminescence; Viewlux PerkinElmer.
NOTES (numbers refer to Sequence numbers above)
1. The cell-based screening methods employed in this study were like those previously published. Briefly, the corresponding myeloma cell lines were screened in 1,536-well plates with 500 cells, 5-uL per well for inhibition of cell viability (assessed by measuring ATP levels with CellTiterGlo).
2. NCATS MIPE 4.0 library of approved and investigational drugs were added using the Kalypsis pin tool. Wells treated with DMSO only for 100% viability and media only for 0% viability were used as controls.
3. The assay plates were covered and incubated for 48 hours in a 37C, 5% CO2 incubator with controlled humidity.
4. After 48 hours, CellTilter-GloTM luminescent substrate mix (Promega) reagent was added to the assay plate and plates we incubated for 5 min at room temperature.
5. Signal was measured as median relative luminescence units on a ViewLux (PerkinElmer) multiplate reader.
[1] Heske CM, Davis MI, Baumgart JT, Wilson K, Gormally MV, Chen L, Zhang X, Ceribelli M, Duveau DY, Guha R, Ferrer M, Arnaldez FI, Ji J, Tran HL, Zhang Y, Mendoza A, Helman LJ, Thomas CJ. Matrix Screen Identifies Synergistic Combination of PARP Inhibitors and Nicotinamide Phosphoribosyltransferase (NAMPT) Inhibitors in Ewing Sarcoma. Clin Cancer Res. 2017 Dec 1;23(23):7301-7311. doi: 10.1158/1078-0432.CCR-17-1121. Epub 2017 Sep 12. PMID: 28899971; PMCID: PMC6636827.
On to `C[C@]12CCC(=O)C=C1CC[C@@H]1[C@H]3CC[C@](C)(O)[C@@]3(C)CC[C@@H]12`, for which the “viability” value was 119% [at 92.2 µM]. Regarding `COc1cc(OC)c(OC)cc1C=O`, the “viability” value was 109%. With `CC(NC(C)(C)C)C(=O)c1cccc(Cl)c1` (stereo unspecified), the “viability” value is 94.4%. To `C[C@]12CC[C@@H]3c4ccc(OC(=O)N(CCCl)CCCl)cc4CC[C@H]3[C@@H]1CC[C@@H]2OP(=O)(O)O` belongs 133%. As to `O=P1(N(CCCl)CCCl)NCCCO1` (stereo unspecified), the “viability” value was 109%. For the compound `CC(C)c1cccc(C(C)C)c1O`, the “viability” value is 112%. As for `C[C@]12CC[C@H]3[C@@H](CC[C@@]45O[C@H]4C(O)=C(C#N)C[C@]35C)[C@H]1CC[C@H]2O`, the “viability” value was 108%. Under `CN1C(=O)COc2c(C(=O)NC3CN4CCC3CC4)cc(Cl)cc21` (stereo unspecified) stands 145%; under `CC(C)C[C@H](CN)CC(=O)O`, 108%. Under `CCC1(c2ccc(N)cc2)CCC(=O)NC1=O` (stereo unspecified) stands 109%. For the compound `O=C(O)CCCc1ccc(N(CCCl)CCCl)cc1`, the “viability” value was 108%.
